Results reported in the antibiotic and cytotoxicity screens of Wong et al. (2023).
The whole screen tested about 39,000 compounds, of which about 3,300 (8.5%) were called active. Only a selection was taken, and actives are over-represented in it overall.

system: HepG2; assay: cytotoxicity call (relative viability < 0.9); conditions: 10 µM

| SMILES | cytotoxicity call |
| --- | --- |
| C[C@@H]1CN([C@H](C)CO)C(=O)Cc2cc(NC(=O)Cc3ccccc3)ccc2O[C@H]1CN(C)Cc1ccc(Oc2ccccc2)cc1 | inactive |
| C[C@@H]1CN([C@H](C)CO)C(=O)c2cc(NS(=O)(=O)c3ccc(Cl)cc3)ccc2O[C@@H](C)CCCCO[C@H]1CN(C)C(=O)Nc1ccc(C(F)(F)F)cc1 | active |
| COc1ccccc1-c1cccc(-c2nc(C(=O)N3CCCCC3)cc3c2[C@@H](CCO)N([S@](=O)C(C)(C)C)C3)c1 | inactive |
| C[C@@H]1CN([C@@H](C)CO)C(=O)CCCn2nncc2CO[C@H]1CN(C)C(=O)Nc1ccc(N2CCN(C)CC2)cc1 | inactive |
| COc1ccc(-c2ccccn2)cc1 | inactive |
| Cc1ccc(S[C@]2(C(=O)NCc3ccccc3)CC(=O)N(C3CCCCC3)[C@@H]2c2ccc(CO)cc2I)cc1 | inactive |
| C=CCOC(=O)[C@H]1[C@@H]2C(=O)O[C@@H](c3ccccc3)[C@@H](c3ccccc3)N2[C@@H](c2ccc(OCCOC(=O)[C@H]3C[C@H]4C(=O)N[C@@H](Cc5ccccc5)C(=O)N4[C@H]3c3ccc(O)cc3)cc2)[C@]12C(=O)Nc1ccc(I)cc12 | inactive |
| CN1CCC[C@@H](CC2c3ccccc3Sc3ccccc32)C1 | active |
| COc1ccc2c3c(n(c2c1)C)[C@H](CO)N(C[C@]13CCN(CC1)Cc1ccccc1F)C(=O)Nc1ccc(cc1)F | inactive |
| C[C@H](CO)N1C[C@H](C)[C@H](CN(C)S(=O)(=O)c2cn(C)cn2)Oc2ncc(-c3cccc(F)c3)cc2C1=O | inactive |
| CCOC(=O)CCCCCC(=O)Nc1ccc2c(c1)C(=O)N([C@@H](C)CO)C[C@@H](C)[C@H](CN(C)S(=O)(=O)c1cccs1)OCCCC[C@H](C)O2 | inactive |
| Cc1noc(C)c1S(=O)(=O)Nc1ccc2c(c1)C(=O)N([C@@H](C)CO)C[C@@H](C)[C@H](CN(C)S(=O)(=O)c1cn(C)cn1)OCCCC[C@@H](C)O2 | inactive |
| CCOC(=O)CCCCCC(=O)Nc1ccc2c(c1)C(=O)N([C@H](C)CO)C[C@@H](C)[C@@H](CN(C)S(=O)(=O)c1ccc(C)cc1)OCCCC[C@H](C)O2 | inactive |
| Cc1ccc(S(=O)(=O)N(C)C[C@@H]2Oc3ccc(NC(=O)CCN4CCOCC4)cc3C(=O)N([C@H](C)CO)C[C@@H]2C)cc1 | inactive |
| C[C@H]1CCCCO[C@@H](CN(C)C(=O)Nc2ccc(C(F)(F)F)cc2)[C@@H](C)CN([C@@H](C)CO)C(=O)c2cc(NC(=O)Nc3ccccc3)ccc2O1 | inactive |
| COc1ccc(/C=C2/NC(=O)NC2=O)cc1 | inactive |
| Cc1ccc(S(=O)(=O)Nc2ccc3c(c2)CC(=O)N([C@@H](C)CO)C[C@H](C)[C@H](CN(C)Cc2ccc(C(F)(F)F)cc2)O3)cc1 | inactive |
| O=C(C[C@H]1C[C@H]2c3cc(NC(=O)NC4CCCC4)ccc3O[C@H]2[C@@H](CO)O1)NCc1ccc(-c2ccccc2)cc1 | inactive |
| C=CCN1C(=O)[C@@H]2[C@@H](C1=O)[C@@H]1C=C[C@@H]2C1 | inactive |
| CC(=O)NCCCC[C@@H]1NC(=O)[C@H]2C[C@@H](C(=O)NCCCCCCN(C)C)[C@@H](c3ccc(O)cc3)N2C1=O | inactive |
| C[C@H]1CN([C@@H](C)CO)C(=O)c2cc(NC(=O)Nc3ccc4c(c3)OCO4)ccc2O[C@H]1CN(C)S(C)(=O)=O | inactive |
| C[C@@H]1CN([C@@H](C)CO)C(=O)c2c(c3ccccc3n2C)-c2ccccc2CO[C@H]1CN(C)Cc1ccc2c(c1)OCCN2C | active |

| SMILES | cytotoxicity call |
| --- | --- |
| O=C(CS)NCCCCCCNC(=O)[C@@H]1C[C@@H]2C(=O)N[C@@H](Cc3ccccc3)C(=O)N2[C@@H]1c1ccc(O)cc1 | inactive |
| COc1ccc([Si](C)(C)[C@H]2[C@H](CCO)O[C@@]3(C(=O)N(Cc4ccccc4)c4ccc(N5CCCCC5=O)cc43)[C@@H]2C)cc1 | inactive |
| COc1cc2ccc(=O)oc2c(O[C@H]2O[C@@H](CO)[C@@H](O)[C@@H](O)[C@@H]2O)c1O | inactive |
| CCS(=O)(=O)Nc1ccc2c(c1)C(=O)N(C)[C@@H]1CC[C@H](CC(=O)NCc3ccccc3F)O[C@@H]1CO2 | inactive |
| Cc1cc(=O)n2ncnc2n1CC(=O)NN | inactive |
| NCCC(=O)N1c2ccccc2Sc2ccccc21 | inactive |
| C[C@@H]1CN([C@H](C)CO)C(=O)c2cc(NS(=O)(=O)c3ccccc3)ccc2O[C@@H]1CN(C)Cc1ccc(-c2ccccc2)cc1 | inactive |
| C[C@@H]1CCCCO[C@@H](CN(C)CC2CCCCC2)[C@@H](C)CN([C@H](C)CO)C(=O)c2cc(NC(=O)C3CCCCC3)ccc2O1 | inactive |
| COc1ccc([C@@H]([C@H](Cc2ccccc2)OC(C)=O)N2C[C@@H](CC(=O)N(C)C)[C@@H]3C(=NO[C@H]3c3ccccc3)[C@@H]2Cc2ccccc2)cc1 | inactive |
| C[C@@H]1CN([C@@H](C)CO)C(=O)c2cc(NS(=O)(=O)c3ccc(F)cc3)ccc2O[C@@H](C)CCCCO[C@H]1CN(C)CC1CCCCC1 | inactive |
| Cc1noc(C)c1NC(=O)Nc1ccc2c(c1)C(=O)N([C@H](C)CO)C[C@H](C)[C@@H](CN(C)C(=O)NC1CCCCC1)OCCCC[C@H](C)O2 | inactive |
| C[C@H](CO)N1C[C@H](C)[C@@H](CN(C)Cc2ccc(Oc3ccccc3)cc2)Oc2ccc(NC(=O)Cc3cn(C)c4ccccc34)cc2CC1=O | inactive |
| COCCOC(=O)N1C(=O)[C@@]2(c3cc(C#CC4=CCCCC4)ccc31)[C@H](c1ccc(OCCO)cc1)N1[C@H](c3ccccc3)[C@H](c3ccccc3)OC(=O)[C@H]1[C@@H]2C(=O)N1CCc2cc(OC)c(OC)cc2C1 | active |
| C[C@H]1CN([C@@H](C)CO)C(=O)c2cc(NC(=O)CCN3CCOCC3)ccc2O[C@@H]1CN(C)Cc1ccc(C(=O)O)cc1 | inactive |
| CCCc1ccc2c(c1)CNCCC2 | inactive |
| C[C@@H]1CN([C@H](C)CO)C(=O)c2cc(NC(=O)CCC(F)(F)F)ccc2O[C@@H](C)CCCCO[C@@H]1CN(C)Cc1ccc(C(=O)O)cc1 | inactive |
| COCC(=O)N[C@H]1C=C[C@@H](CC(=O)N2CCCCC2)O[C@@H]1CO | inactive |
| COc1ccc(S(=O)(=O)N(C)C[C@@H]2Oc3ccc(NC(=O)CCCN(C)C)cc3C(=O)N([C@@H](C)CO)C[C@H]2C)cc1 | inactive |
| C[C@H]1CN([C@@H](C)CO)C(=O)c2cccc(NC(=O)C3CC3)c2O[C@@H]1CN(C)Cc1ccc(Oc2ccccc2)cc1 | inactive |
| C[C@@H]1CCCCO[C@@H](CN(C)C(=O)Nc2ccc3c(c2)OCO3)[C@H](C)CN([C@H](C)CO)C(=O)c2cc(NC(=O)c3ccccc3)ccc2O1 | inactive |
| C[C@H]1CN([C@@H](C)CO)S(=O)(=O)c2ccc(C#Cc3ccc(F)cc3)cc2O[C@H]1CN(C)S(=O)(=O)c1cn(C)cn1 | inactive |
| Oc1ccc(C=Cc2cc(O)cc(O)c2)cc1 | inactive |

| SMILES | cytotoxicity call |
| --- | --- |
| C[C@@H]1CCCCO[C@H](CN(C)Cc2ccc(Cl)c(Cl)c2)[C@H](C)CN([C@@H](C)CO)C(=O)c2cc(NC(=O)Cc3ccccc3)ccc2O1 | inactive |
| C[C@@H]1CCCCO[C@H](CN(C)S(=O)(=O)c2ccc(F)cc2)[C@H](C)CN([C@@H](C)CO)C(=O)c2cc(NS(=O)(=O)c3ccc(Cl)cc3)ccc2O1 | active |
| O=C1CN(S(=O)(=O)Cc2ccccc2)C[C@@H]2[C@H](c3ccc(C#Cc4ccc(F)cc4)cc3)[C@H](CO)N12 | inactive |
| COc1ccc(S(=O)(=O)Nc2ccc3c(c2)C(=O)N([C@@H](C)CO)C[C@H](C)[C@@H](CN(C)C(=O)Nc2cccc4ccccc24)O3)cc1 | inactive |
| COc1ccc(NC(=O)N(C)C[C@H]2Oc3ccc(NC(=O)CCN4CCOCC4)cc3CC(=O)N([C@H](C)CO)C[C@H]2C)cc1 | inactive |
| O=C(C[C@H]1CC[C@H]2[C@@H](COC[C@H](O)CN2S(=O)(=O)c2cccc(F)c2)O1)NCCCN1CCOCC1 | inactive |
| CCS(=O)(=O)N1CC[C@]2(CC1)CN([C@H](CO)c1c2c2ccc(cc2n1C)OC)C(=O)c1cccc(c1)F | inactive |
| O=C(CN1CCOCC1)NCC[C@H]1CC[C@@H](NS(=O)(=O)c2ccc(F)cc2)[C@H](CO)O1 | inactive |
| COc1ccc(NC(=O)Nc2ccc3c(c2)[C@H]2C[C@@H](CC(=O)N4CCN(C)CC4)O[C@H](CO)[C@H]2O3)cc1 | inactive |
| CCCCC(CC)COC(=O)C=Cc1ccc(OC)cc1 (stereo not drawn) | inactive |
| Cc1noc(C)c1S(=O)(=O)Nc1ccc2c(c1)CC(=O)N([C@@H](C)CO)C[C@@H](C)[C@@H](CN(C)Cc1ccc(-c3ccccc3)cc1)O2 | inactive |
| C[C@H](CO)N1C[C@H](C)[C@H](CN(C)Cc2cccc(C(F)(F)F)c2)Oc2ncc(-c3cccc(F)c3)cc2C1=O | active |
| C[C@H]1CN([C@@H](C)CO)C(=O)c2cc(NS(C)(=O)=O)ccc2O[C@@H]1CN(C)C(=O)Nc1ccc(F)cc1 | active |
| C[C@@H]1CN([C@@H](C)CO)C(=O)Cc2cc(NC(=O)C3CCCCC3)ccc2O[C@@H]1CN(C)Cc1ccc(C(F)(F)F)cc1 | active |
| Cc1noc(C)c1NC(=O)Nc1ccc2c(c1)C(=O)N([C@H](C)CO)C[C@H](C)[C@H](CN(C)S(C)(=O)=O)O2 | inactive |
| COc1ccc(NC(=O)Nc2ccc3c(c2)[C@H]2C[C@H](CC(=O)N4CCN(C)CC4)O[C@@H](CO)[C@H]2O3)cc1 | inactive |
| C[C@H](CO)N1C[C@H](C)[C@@H](CN(C)S(=O)(=O)c2ccc(Cl)cc2)Oc2c(NC(=O)Nc3cccc4ccccc34)cccc2C1=O | active |
| O=S(=O)(NCCCCN(C/C=C/c1ccc(F)cc1)C/C=C/c1ccc(F)cc1)c1cccc2cnccc12 | active |
| C[C@@H]1CN([C@H](C)CO)C(=O)c2cc(C3=CCCCC3)cnc2O[C@H]1CN(C)C(=O)CN1CCOCC1 | active |
| CO[C@@H]1CN(C)C(=O)c2ccc(NC(=O)NC(C)C)cc2OC[C@H](C)N(Cc2ccc(-c3ccccn3)cc2)C[C@@H]1C | inactive |
| NNC(=O)c1cccc(C(=O)NO)c1 | inactive |
